Our source for the Potency and outcome values is PubChem BioAssay (Tox21).

A short description of assay [1]: qHTS assay to identify small molecule antagonists of the glucocorticoid receptor (GR) signaling pathway - cell viability counter screen (AID 720693). Also: nearly all actives have a fitted effect of over 55% in size.
The nature of assay [2]: qHTS assay to identify small molecule antagonists of the androgen receptor (AR) signaling pathway - cell viability counter screen (AID 743033; also: nearly all actives have a fitted effect of over 45% in size; also: potency is read from the fitted curve at half-maximal effect).
A short description of assay [3]: qHTS assay to identify small molecule antagonists of the androgen receptor (AR) signaling pathway using the MDA cell line - cell viability counter screen (AID 743041; also: nearly all actives have a fitted effect of over 45% in size; also: potency is read from the fitted curve at half-maximal effect). The gist of the method: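 In this qHTS counter assay, fluorescence intensity after CellTiter-Fluor addition indicated viability of MDA-kb2 AR-luc cells given compounds and R1881 for 16 h at 37C.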

A short description of assay [4]: qHTS assay to identify small molecule antagonists of the thyroid receptor (TR) signaling pathway - cell viability counter screen (AID 743064). Also: nearly all actives have a fitted effect of over 50% in size. Also: potency is read from the fitted curve at half-maximal effect. The gist of the method:
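In rat pituitary GH3.TRE-Luc reporter cells co-exposed to compound and 1 nM T3 for 23.5 h, cytotoxicity was assessed with CellTiter-Fluor in the same wells, read by fluorescence.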

In assay [5] the test system is thyroid hormone receptor (rat, GH3 cells). In words: qHTS assay to identify small molecule agonists of the thyroid receptor (TR) signaling pathway (AID 743066; calls by dose curve).
Assay [6] in a line: qHTS assay to identify small molecule antagonists of the estrogen receptor alpha (ER-alpha) signaling pathway - cell viability counter screen (AID 743074; calls by dose curve;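 also: HEK293 cells carrying ER-alpha-UAS-bla reporter stimulated with 17beta-estradiol; nearly all actives have a fitted effect of over 45% in size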; also: potency is read from the fitted curve at half-maximal effect).
Assay [7] in a line: qHTS assay to identify small molecule antagonists of the estrogen receptor alpha (ER-alpha) signaling pathway using the BG1 cell line (AID 743080; calls by dose curve;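 also: BG1 cells stimulated with 17beta-estradiol alongside compound; series mostly up to about 70 µM; nearly all actives have a fitted effect of over 25% in size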). The method in brief: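 Luminescence from a 4×ERE-luciferase reporter in BG1-Luc-4E2 cells served as read-out. Cells, pre-cultured 5 days in stripped-serum phenol-red-free medium, were exposed to compound with 17beta-estradiol co-stimulation for 21.5 h at 37 C.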

Assay [8] is described as follows: qHTS assay to identify small molecule antagonists of the estrogen receptor alpha (ER-alpha) signaling pathway using the BG1 cell line - cell viability counter screen (AID 743081).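 Also: compound given together with 17beta-estradiol as the ER stimulus; nearly all actives have a fitted effect of over 45% in size.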 Also: potency is read from the fitted curve at half-maximal effect.
The target in the next assay is Aromatase (Homo sapiens) (UniProt P11511). In words: qHTS assay to identify aromatase inhibitors (AID 743083). Also: nearly all actives have a fitted effect of over 55% in size. Also: potency is read from the fitted curve at half-maximal effect.
The nature of assay [9]: qHTS assay to identify aromatase inhibitors - cell viability counter screen (AID 743084).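 Also: cells stimulated with testosterone during compound exposure; nearly all actives have a fitted effect of over 55% in size.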 Also: potency is read from the fitted curve at half-maximal effect.
Assay [10] in a line: qHTS assay to identify small molecule antagonists of the thyroid receptor (TR) signaling pathway (AID 743065). Also: nearly all actives have a fitted effect of over 55% in size. Also: potency is read from the fitted curve at half-maximal effect. The method in brief:
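GH3.TRE-Luc rat pituitary cells carrying two TR response elements driving luciferase were plated for 4 h, given compound plus 1 nM T3 (final), and incubated 23.5 h at 37 C. ONE-Glo luminescence measured reporter inhibition; CellTiter-Fluor fluorescence tracked cytotoxicity.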

A short description of assay [11]: qHTS assay for identifying genotoxic compounds that show differential cytotoxicity against isogenic chicken DT40 cell lines with known DNA damage response pathways - wild type cell line (AID 743012). Also: nearly all actives have a fitted effect of over 60% in size. Also: potency is read from the fitted curve at half-maximal effect. The gist of the method:
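Cytotoxicity in repair-proficient parental chicken DT40 cells serves as the comparator for Rad54/Ku70- and Rev3-deficient lines. Cells were exposed to compounds for 40 h at 37 C/5% CO2, and ATP-based luminescence (CellTiter-Glo) measured viability.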

Assay [12] in a line: qHTS assay for identifying genotoxic compounds that show differential cytotoxicity against isogenic chicken DT40 cell lines with known DNA damage response pathways - Rev3 mutant cell line (AID 743014). Also: nearly all actives have a fitted effect of over 55% in size. Also: potency is read from the fitted curve at half-maximal effect.
Assay [13] in a line: qHTS assay for identifying genotoxic compounds that show differential cytotoxicity against isogenic chicken DT40 cell lines with known DNA damage response pathways - Rad54/Ku70 mutant cell line (AID 743015). Also: nearly all actives have a fitted effect of over 60% in size. Also: potency is read from the fitted curve at half-maximal effect.
The target of assay [14] is Estrogen receptor (Homo sapiens) (UniProt P03372). The experiment in a line: qHTS assay to identify small molecule antagonists of the estrogen receptor alpha (ER-alpha) signaling pathway (AID 743069; active = well fitted curve in the direction sought with a large enough effect in the signal ratio in the repeat runs, not every such curve was filed as active; inconclusive = weak or mixed curves, or effect the other way; inactive = no such curve, though single readings can be large or run the other way; the % refers to the signal ratio; also: potency is read from the fitted curve at half-maximal effect). The method in brief: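 A 17beta-estradiol challenge was applied right after compound transfer to ER-alpha-UAS-bla HEK293 cells previously kept in charcoal-stripped serum. Plates stood 18 hr at 37C and 5% CO2; fluorescence was read following 2 hr FRET substrate loading at room temperature.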

Assay [15] shares this target. In words: qHTS assay to identify small molecule agonists of the estrogen receptor alpha (ER-alpha) signaling pathway (AID 743075; calls by dose curve;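 also: HEK293 GripTite cells with ER-alpha and UAS-driven beta-lactamase reporter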; also: potency is read from the fitted curve at half-maximal effect).
The target is the same in assay [16]. The experiment in a line: qHTS assay to identify small molecule agonists of the estrogen receptor alpha (ER-alpha) signaling pathway using the BG1 cell line (AID 743079). Also: nearly all actives have a fitted effect of over 20% in size. Also: potency is read from the fitted curve at half-maximal effect.
The target of assay [17] is Androgen receptor (Homo sapiens) (UniProt P10275). The experiment in a line: qHTS assay to identify small molecule agonists of the androgen receptor (AR) signaling pathway using the MDA cell line (AID 743040; also: nearly all actives have a fitted effect of over 20% in size). The method in brief: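 Cell-based luciferase reporter: MDA-kb2, MMTV promoter (AR + GR response elements). 16 h compound exposure at 37C; ONE-Glo, 30 min RT, luminescence.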

Where “and” joins values, the source holds several entries; their conditions need not be identical. Identical values can stand only once. The source holds several records for some structures; these can differ, active in one and inactive in another. Calls of active or inactive are those of the source. Unless noted, calls follow the shape of the dose curve; as a rule, active = well fitted curve in the direction sought with a large enough effect in the repeat runs; inconclusive = weak or mixed curves; inactive = no such curve, though single readings can be large; an effect the other way counts as inactive or inconclusive.

Sequence of Aromatase (Homo sapiens) (P11511 whole entry, looked up): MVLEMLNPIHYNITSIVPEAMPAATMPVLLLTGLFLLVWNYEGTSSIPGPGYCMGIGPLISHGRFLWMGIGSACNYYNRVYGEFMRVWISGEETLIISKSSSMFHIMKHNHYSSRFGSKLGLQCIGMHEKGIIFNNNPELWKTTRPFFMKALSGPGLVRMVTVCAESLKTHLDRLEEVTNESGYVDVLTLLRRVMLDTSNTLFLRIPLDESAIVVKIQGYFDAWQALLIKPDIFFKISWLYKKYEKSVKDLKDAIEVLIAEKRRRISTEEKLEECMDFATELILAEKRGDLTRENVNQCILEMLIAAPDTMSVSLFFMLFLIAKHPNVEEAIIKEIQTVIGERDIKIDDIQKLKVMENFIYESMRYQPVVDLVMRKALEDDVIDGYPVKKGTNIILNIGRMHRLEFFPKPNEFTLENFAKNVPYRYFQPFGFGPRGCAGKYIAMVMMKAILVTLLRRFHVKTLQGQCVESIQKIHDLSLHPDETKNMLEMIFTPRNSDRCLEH
Sequence of Estrogen receptor (Homo sapiens) (P03372 whole entry, looked up): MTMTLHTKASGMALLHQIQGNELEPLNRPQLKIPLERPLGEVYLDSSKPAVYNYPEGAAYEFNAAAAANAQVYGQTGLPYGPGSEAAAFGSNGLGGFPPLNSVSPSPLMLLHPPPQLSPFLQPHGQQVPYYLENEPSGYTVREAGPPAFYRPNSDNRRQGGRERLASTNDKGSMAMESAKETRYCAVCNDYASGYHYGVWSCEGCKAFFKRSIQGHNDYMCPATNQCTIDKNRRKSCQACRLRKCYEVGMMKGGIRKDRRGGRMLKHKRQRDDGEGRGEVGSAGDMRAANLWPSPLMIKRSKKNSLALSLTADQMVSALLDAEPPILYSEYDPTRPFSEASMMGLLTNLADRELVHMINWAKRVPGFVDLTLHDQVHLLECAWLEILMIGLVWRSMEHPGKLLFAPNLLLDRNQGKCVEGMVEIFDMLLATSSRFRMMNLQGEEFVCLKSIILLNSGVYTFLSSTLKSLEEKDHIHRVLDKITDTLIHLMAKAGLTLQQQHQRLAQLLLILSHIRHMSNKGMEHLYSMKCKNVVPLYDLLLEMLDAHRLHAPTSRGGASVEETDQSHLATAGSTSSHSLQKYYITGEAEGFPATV
Sequence of Androgen receptor (Homo sapiens) (P10275 whole entry, looked up): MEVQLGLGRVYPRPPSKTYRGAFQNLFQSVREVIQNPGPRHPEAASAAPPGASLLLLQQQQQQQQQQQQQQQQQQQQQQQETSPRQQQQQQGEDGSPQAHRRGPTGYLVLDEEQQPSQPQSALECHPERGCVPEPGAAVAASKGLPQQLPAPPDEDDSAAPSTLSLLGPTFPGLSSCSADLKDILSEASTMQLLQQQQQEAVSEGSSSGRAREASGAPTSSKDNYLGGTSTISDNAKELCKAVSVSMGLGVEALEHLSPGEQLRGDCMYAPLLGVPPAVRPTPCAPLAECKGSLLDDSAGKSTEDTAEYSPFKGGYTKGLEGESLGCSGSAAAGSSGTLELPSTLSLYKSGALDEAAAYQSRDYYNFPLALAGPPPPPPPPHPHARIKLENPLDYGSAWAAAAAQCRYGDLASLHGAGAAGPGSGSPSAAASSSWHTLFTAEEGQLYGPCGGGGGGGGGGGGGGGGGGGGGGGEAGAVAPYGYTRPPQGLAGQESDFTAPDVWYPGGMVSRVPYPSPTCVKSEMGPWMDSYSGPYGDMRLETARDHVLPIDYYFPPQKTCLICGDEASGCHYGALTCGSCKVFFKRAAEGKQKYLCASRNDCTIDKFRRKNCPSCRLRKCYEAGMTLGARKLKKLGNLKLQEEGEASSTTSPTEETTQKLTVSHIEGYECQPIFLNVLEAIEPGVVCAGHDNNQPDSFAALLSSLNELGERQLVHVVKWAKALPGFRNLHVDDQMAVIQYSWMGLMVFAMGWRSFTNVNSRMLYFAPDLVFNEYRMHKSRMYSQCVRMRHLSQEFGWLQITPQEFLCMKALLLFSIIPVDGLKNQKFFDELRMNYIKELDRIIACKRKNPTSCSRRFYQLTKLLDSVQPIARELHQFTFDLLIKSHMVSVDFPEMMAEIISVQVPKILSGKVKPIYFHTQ

Regarding `Clc1ccc(CCC(Cn2ccnc2)Sc2c(Cl)cccc2Cl)cc1` (centres undefined), the Potency entry in assay [1], in assay [2], in assay [3], in assay [4], in assay [6] and in assay [7] was “inactive” in each case. The Potency result in assay [8] and in assay [9] was “inactive” each time. The call in [5] was inactive. Also, the Potency in the assay with Aromatase (Homo sapiens) is 12.7 µM (active).

`FC(F)(F)c1cccc(C2=CCN(CCc3ccc4ccccc4c3)CC2)c1`: the Potency result in assay [1], in assay [2], in [3], in [4], in assay [10] and in [6] was “inactive” in each case. For the same molecule, the Potency entry (in assay [8]; with Aromatase (Homo sapiens); in [9]) was “inactive” throughout. Moreover, the molecule was classed as inactive in [5].

Turning to `CC[C@H](C)[C@H]1O[C@]2(C=C[C@@H]1C)C[C@@H]1C[C@@H](C/C=C(\C)[C@@H](O[C@H]3C[C@H](OC)[C@@H](O[C@H]4C[C@H](OC)[C@@H](O)[C@H](C)O4)[C@H](C)O3)[C@@H](C)/C=C/C=C3\CO[C@@H]4[C@H](O)C(C)=C[C@@H](C(=O)O1)[C@]34O)O2`, the Potency was 18.8 µM (active) and 3.61 µM (active) in assay [11]; 21.1 µM (active) and 10.2 µM (active) in assay [12]; 26.6 µM (active) and 6.42 µM (active) in [13]; 3.22 µM (active) in assay [4]; 26.6 µM (active) and 3.22 µM (active) in assay [10]; 4.59 µM [inconclusive] (active) in assay [14]. For the same molecule, the Potency entry in assay [6] is “inactive and 25.8 µM (active)”; with Aromatase (Homo sapiens), “inactive and 14.4 µM (active)”; in assay [9] it was “inactive and 18.1 µM (active)”. The Potency entry in assay [2], in [3], in assay [15], in assay [16], in assay [7] and in assay [8] was “inactive” throughout.

As to `[Cl][Sb]([Cl])[Cl]`, the Potency entry (in assay [1]; in assay [12]; in [2]; in assay [6]; in [8]; in the assay with Aromatase (Homo sapiens)) was “inactive” throughout. Moreover, the Potency entry in assay [9] was “inactive”. The Potency in assay [4] is 17.2 µM (active). In addition, the molecule was called inactive in assay [5].

`ClC1=C(Cl)[C@]2(Cl)[C@H]3[C@H]([C@H]4C=C[C@H]3C4)[C@@]1(Cl)C2(Cl)Cl`: the Potency entry in assay [1], in assay [2], in assay [3], in [14], in assay [6] and in assay [15] was “inactive” each time. Moreover, the Potency entry (in assay [7]; in [8]; with Aromatase (Homo sapiens); in assay [9]) was “inactive” throughout. In addition, the Potency was 61.1 µM (active) in [13] and 27.3 µM (active) in [16]. In assay [5], the call was inactive.

As to `c1ccc(OCC2CO2)cc1` (centres undefined), the Potency result in [1], in [3], in [4], in [10], in assay [6] and in assay [8] was “inactive” throughout. Moreover, the Potency entry (with Aromatase (Homo sapiens); in assay [9]) was “inactive” in each case. Further, the molecule was called inactive in [5].

For `CCCCN(CCCC)C(=S)[S-].CCCCN(CCCC)C(=S)[S-].[Zn+2]`, the Potency entry (in [11]; in assay [12]; in [13]; in [2]; in assay [3]; in the assay with Aromatase (Homo sapiens)) was “inactive” throughout. Further, the Potency result in assay [9] is “inactive”. The Potency in assay [4] is 18.8 µM (active) and 7.69 µM (active); in assay [10], 13.3 µM (active) and 9.68 µM (active); in assay [6], 19 µM (active) and 12.3 µM (active); in assay [15], 30.1 µM [inconclusive] (active); in [8], 21.1 µM (active) and 38.5 µM (active).

As to `COP(=S)(OC)Oc1cc(Cl)c(Br)cc1Cl`, the Potency result in [1], in assay [17], in assay [3], in assay [4], in [16] and in assay [7] was “inactive” in each case. Besides, the Potency entry (in [8]; with Aromatase (Homo sapiens); in assay [9]) was “inactive” in each case. Further, the Potency was 61.1 µM (active) in assay [12], 61.1 µM (active) in [10] and 54.9 µM [inconclusive] (active) in [15]. Also, the call in assay [5] was inactive.

`CC(C)(C)c1cc([N+](=O)[O-])cc(C(C)(C)C)c1O`: the Potency was 6.86 µM (active) in assay [11]; 10.9 µM (active) in assay [12]; 7.7 µM (active) in [13]; 5.49 µM (active) in [2]; 12.2 µM (active) in assay [3]; 12.2 µM (active) in [4]. In addition, the figures for the Potency (in the assay with Aromatase (Homo sapiens); in assay [9]) were 17.2 µM (active) and 21.7 µM (active), respectively. The molecule was classed as inactive in [5].

As to `Cc1c(Cl)c(=O)oc2cc(OP(=O)(OCCCl)OCCCl)ccc12`, the Potency result in assay [1], in assay [2], in [10], in assay [14], in [6] and in assay [15] was “inactive” throughout. The Potency entry (in assay [16]; in assay [7]; with Aromatase (Homo sapiens)) was “inactive” in each case. Moreover, the call in assay [5] was inactive.

Consider `O=C(CBr)c1ccc(O)cc1`, for which the Potency result in assay [1], in assay [2], in assay [3], in [4], in assay [10] and in [6] was “inactive” each time. Also, the Potency result (in assay [8]; with Aromatase (Homo sapiens); in [9]) was “inactive” in each case. Further, the Potency in [12] was 68.6 µM (active). Besides, the molecule was called inactive in assay [5].

Turning to `Clc1ccc(CSC(Cn2ccnc2)c2ccc(Cl)cc2Cl)cc1` (centres undefined), the Potency result in assay [1], in assay [6], in assay [7], in assay [8] and in [9] was “inactive” throughout. For the same molecule, the Potency in assay [12] was 11.4 µM (active); with Aromatase (Homo sapiens) it was 2.85 µM (active). For the same molecule, the outcome in assay [5] was inactive.

On to `NNC(=O)c1ccccc1`, for which the Potency result in [1], in [13], in assay [2], in assay [3], in assay [4] and in assay [10] was “inactive” each time. Moreover, the Potency entry (in assay [14]; in assay [6]; in [15]; in [7]; in assay [8]; with Aromatase (Homo sapiens)) was “inactive” throughout. The Potency entry in assay [9] was “inactive”. Further, the molecule was called inactive in [5]. Moreover, the Potency in assay [16] was 19.9 µM (active).

Turning to `Nc1ccccc1C(=O)OC/C=C/c1ccccc1`, the Potency entry (in assay [1]; in [3]; in [6]; in assay [15]; in assay [8]; with Aromatase (Homo sapiens)) was “inactive” each time. Further, in [9], the Potency result was “inactive”. Further, in assay [5], the molecule was called inactive.

On to `CC(C)N1C(=O)N(c2ccccc2)CSC1=NC(C)(C)C`, for which the Potency was 21.7 µM (active) in assay [11], 19.3 µM (active) in [12], 24.3 µM (active) in assay [13] and 49 µM [inconclusive] (active) in [14]. Besides, the Potency result in [2], in assay [17], in [3], in assay [6], in assay [15] and in assay [8] was “inactive” throughout.

As to `Cc1cc(C(F)(C(F)(F)F)C(F)(F)F)ccc1NC(=O)c1cccc(I)c1C(=O)NC(C)(C)CS(C)(=O)=O`, the Potency result in assay [1], in [2], in assay [3], in assay [4], in assay [6] and in [15] was “inactive” each time. For the same molecule, the Potency result (in assay [7]; in [8]; with Aromatase (Homo sapiens); in [9]) was “inactive” in each case. For the same molecule, the Potency in assay [12] is 43.5 µM (active). Also, the molecule was called inactive in assay [5].
